# Screens as filed in PubChem BioAssay.
# Shown are actives, neighbours in structure and some others; about 9.4% of the full set was active somewhere.
# ELG1 genotox: qHTS screen for small molecules that induce genotoxicity in human embryonic kidney (HEK293T) cells expressing luciferase-tagged ELG1; HEK293T ELG1-luciferase reporter, luminescence, 16 h; Potency, µM (series often up to 46 µM), for the others: at the top dose activity change, positive = activation, usual class: activators; actives 1.3% (n = 330,000); AID 504466, 2011; note: % of control where 0% means no effect; nearly all actives have a fitted effect of over 60% in size
#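 Reporter readout depends on ELG1 protein level, which increases with genetic stress. After 16 hr compound exposure at 37 °C, luciferase activity was quantified using ONE-Glo.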
# SMN2 splice enh: qHTS Assay for Enhancers of SMN2 Splice Variant Expression | HEK293 SMN2-luciferase splicing reporter, luminescence, 30-36 h | Potency, µM (highest dose often 46.1 µM), inactives show at the top dose activity change, positive = activation, most hits filed as activators | actives 2.8% (n = 210,000); note: % of control where 0% means no effect; nearly all actives have a fitted effect of over 55% in size
#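 HEK293 cells carry an SMN2 minigene-luciferase reporter in which exon 7 inclusion puts luciferase in frame. Cells were seeded at 2000 cells/well, attached for 10-12 hours, then exposed to compounds for 30-36 hours at 37C before ONE-Glo luminescence.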
# ELG1 repair inh: qHTS screen for small molecules that inhibit ELG1-dependent DNA repair in human embryonic kidney (HEK293T) cells expressing luciferase-tagged ELG1. HEK293T ELG1-luciferase reporter, luminescence, 16 h; DNA damage induced by 5-fluorouridine. Potency, µM (series often up to 46.1 µM), inactives show at the highest dose activity change, negative = inhibition, hits mostly inhibitors. actives 2.3% (n = 330,000); note: % is set by controls: 0 for no effect and ±100 for the full control effect; nearly all actives have a fitted effect of over 55% in size
#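 HEK293T cells expressing luciferase-tagged ELG1 (2,000/well) received 5-Fluorouridine plus compound or DMSO for 16 hr at 37 °C. Luciferase was read by ONE-Glo luminescence after 30 min at room temperature.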
# NPC1 promoter act: qHTS Assay for NPC1 Promoter Activators | actives 2.4% (n = 320,000) | Potency, µM (top dose mostly 9.22 µM), without a hit: at the highest dose activation, usual class: activators | Huh7 NPC1 promoter luciferase reporter, 24 h | AID 485313, 2010; note: % of control where 0% means no effect; nearly all actives have a fitted effect of over 60% in size
#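 Cells: Huh7 expressing luciferase under the NPC1 promoter, 1500/well. Seeded 2 h, compound added, incubated 24 h at 37 °C. Luciferase reagent, 10 min ambient, then luminescence.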
# FLuc counter: qHTS profiling assay for firefly luciferase inhibitor/activator using purifed enzyme and Km concentrations of substrates (counterscreen for miR-21 project) | purified FLuc, Km substrates, luminescence inhibition | Potency, µM (highest dose often 57.5 µM), without a hit: at the highest dose activity change, negative = inhibition, actives largely listed as inhibitors | actives 6.9% (n = 360,000) | AID 588342, 2011;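 note: plate controls were vehicle for no effect and reference inhibitor for full effect; nearly all actives have a fitted effect of over 55% in size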
# Target sequence (P08659 whole entry, looked up): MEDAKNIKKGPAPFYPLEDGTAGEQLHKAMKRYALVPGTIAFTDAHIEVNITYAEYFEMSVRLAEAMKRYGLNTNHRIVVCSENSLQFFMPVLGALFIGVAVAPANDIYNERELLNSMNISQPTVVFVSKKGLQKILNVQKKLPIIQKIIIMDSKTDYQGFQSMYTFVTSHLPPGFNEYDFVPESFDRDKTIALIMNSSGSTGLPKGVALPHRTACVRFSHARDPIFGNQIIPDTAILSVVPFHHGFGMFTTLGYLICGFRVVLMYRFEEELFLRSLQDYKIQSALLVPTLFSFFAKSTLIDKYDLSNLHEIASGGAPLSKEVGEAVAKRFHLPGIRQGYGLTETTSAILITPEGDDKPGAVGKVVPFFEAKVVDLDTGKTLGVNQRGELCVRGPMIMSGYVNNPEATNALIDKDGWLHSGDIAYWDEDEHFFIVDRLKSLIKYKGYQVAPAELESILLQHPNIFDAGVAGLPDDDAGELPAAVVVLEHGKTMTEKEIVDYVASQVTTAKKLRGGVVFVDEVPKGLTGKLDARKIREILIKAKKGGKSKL
#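 Purified P. pyralis luciferase, 10 nM final, with Km-level 10 uM D-luciferin and 10 uM ATP in 50 mM Tris acetate pH 7.5, 10 mM Mg acetate, 0.01% Tween-20, 0.05% BSA; 6-point qHTS titration about 60 µM downward; luminescence read.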
# Rab9 promoter act: qHTS Assay for Rab9 Promoter Activators; Huh7 Rab9 promoter-luciferase reporter, luminescence, 24 h; actives 2.8% (n = 320,000); Potency, µM (series often up to 9.22 µM), for the others: top-dose activation, negative = inhibition, actives largely listed as activators; AID 485297, 2010; note: % of control where 0% means no effect; nearly all actives have a fitted effect of over 60% in size
#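 Steps: seed 1500 Huh7 Rab9-luc cells per well, rest 2 h at 37 °C; add compound in DMSO; incubate 24 h; add luciferase reagent, 10 min ambient; read luminescence.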
# The depositor's hits bear a star; ? = inconclusive; · = not tested or not shown; [ ] = another dose, or the depositor's remark. Calls come from the whole dose curve; as a rule, active = well fitted curve in the direction sought with a large enough effect; inconclusive = small, poorly fitted or top-dose-only effect, or another doubt; inactive = no such curve, though single readings can be large; an effect the other way counts as inactive or inconclusive. Potency is the fitted concentration of half-maximal effect.
SMILES,ELG1 genotox,SMN2 splice enh,ELG1 repair inh,NPC1 promoter act,FLuc counter,Rab9 promoter act
Cc1cccc(/N=C/c2sc3ccccc3c2O)n1,4.6µM*,·,?,21%,0.48µM*,?
O=C(CCCC(=O)N1CCN(c2ccccc2F)CC1)c1ccccc1,?,·,?,?,27µM*,4.5µM*
COc1cccc(CNC(=O)CN2C(=O)CCn3nc(-c4cn(C)c5ccccc45)cc32)c1OC,·,·,·,·,2%,·
COc1cccc(/C=N/Nc2cc(-n3nc(C)cc3-c3ccccc3)ncn2)c1O,-11%,-107%,5.2µM*,-32%,13%,-44%
COc1ccc(Br)cc1CNC(=O)c1cnc2sc(N3CCCCCC3)nn2c1=O,·,·,·,·,-15%,·
O=C(Nc1cccc(C(=O)N2CCN(c3cccc(Cl)c3)CC2)c1)c1nsc2ccccc12,·,·,·,·,2.7µM*,·
CN(C)c1ccc(NC(=S)NC23CC4CC(CC(C4)C2)C3)cc1,?,·,?,-2%,12µM*,?
COc1ccc(OC)c(NC(=O)CSc2cn(CC(=O)N3CCCCCC3)c3ccccc23)c1,·,·,·,·,-4%,·
O=C1N=C(N2CCCCC2)S/C1=C\c1ccncc1,-6%,·,?,-4%,-9%,-6%
Cc1cccc(NC(=O)Nc2ccc(C)cc2Br)c1,?,13µM*,?,?,?,?
COc1ccc(-n2c(C)cc(C(=O)COc3ccc(C)nc3[N+](=O)[O-])c2C)cc1,12%,-62%,18%,-4%,-16%,-1%
COc1ccc(OC)c(CNc2ncnc3onc(-c4ccc(Cl)cc4)c23)c1,·,-4%,·,·,4%,·
C/C(=N\NC(=O)c1ccccc1O)c1cccc(NC(=O)c2ccccc2)c1,2%,·,8%,25%,11µM*,11%
CCC(=O)NC(=S)Nc1ccc(NC(=O)CC)cc1,0%,12%,?,-3%,-7%,0%
CC(C)(C)n1cnc2cc(NCc3ccccc3Cl)ccc21,·,29%,·,·,13µM*,·
O=C(O)c1cncc(C#Cc2ccccc2)c1,-2%,·,-1%,2%,?,15%
CCCCC/C=C\C/C=C\C/C=C\C/C=C\CCCCCC(N)=O,·,5%,·,·,·,·
Cc1ccc(C(=O)N/N=C/c2cc(Br)ccc2O)cn1,11%,·,?,-29%,13µM*,-35%
O=C(Nc1ccc(Cl)cc1)c1cccs1,·,23%,·,·,12µM*,·
O=C(CSc1nc2c(c(=O)[nH]1)CCCC2)Nc1ccc(Br)cc1,·,·,·,·,-1%,·
Cc1c(Cl)cccc1NC(=O)c1ncn(-c2ccccc2)n1,·,4%,·,·,-12%,·
O=C(Nc1ccc(NC(=O)c2sc3ccccc3c2Cl)cc1)c1ccco1,23µM*,-7%,?,-3%,0%,-5%
CCOc1cc(CNc2ccc(O)cc2)ccc1OCc1ccc(Cl)cc1,·,-15%,·,·,-18%,·
Cc1ccc(-n2nnc(-c3cccnc3Cl)n2)cc1,5.8µM*,·,?,0.79µM*,0.76µM*,0.79µM*
O=C(CNC(=O)C1CCCCC1)OCC(=O)c1ccc(F)cc1,0%,·,-17%,8%,0%,-10%
SMILES,ELG1 genotox,SMN2 splice enh,ELG1 repair inh,NPC1 promoter act,FLuc counter,Rab9 promoter act
O=C(COc1ccc(Cl)cc1)Nc1cccc(S(=O)(=O)NCc2ccco2)c1,-1%,·,-14%,-2%,17µM*,1%
CCN(Cc1ccccc1)C(=O)Cn1c(=O)n(-c2cccc(C)c2)c(=O)c2c1c1cc(C)ccc1n2C,·,·,·,·,0%,·
CCn1c(C(=O)Nc2cc(C)cc(C)c2)cc2sc(Cl)cc21,·,1%,·,·,-20%,·
Cc1ccc2nc(SCC(=O)Nc3ccc4c(c3)OCCO4)[nH]c2c1,17%,-4%,1%,-5%,15µM*,1%
CC(NC(=O)COC(=O)Cc1ccc(-c2ccccc2)cc1)c1ccccc1 (stereo not given),0%,?,-1%,-2%,?,-2%
Cc1onc(-c2ccccc2)c1C(=O)Nc1ncc([N+](=O)[O-])s1,-39%,·,3.7µM*,-11%,-20%,-19%
CCSC1=N/C(=C\c2cccnc2)C(=O)N1c1ccccc1,-3%,?,-13%,1%,-2%,3%
Clc1ccc(CN=C2Nc3ccccc3CS2)cc1,?,13µM*,?,3.2µM*,6µM*,2.2µM*
C(=C\c1ccc(/C=C/c2ccccc2)nn1)/c1ccccc1,3%,·,14%,-1%,?,10%
COc1ccc2nc(SCc3ccccc3C)nc(C)c2c1,?,22µM*,?,?,?,?
COc1ccc(C2=NN(S(C)(=O)=O)C(c3cccs3)C2)cc1 (stereo not given),?,·,?,3.5µM*,11µM*,0.89µM*
Cc1cc(C)cc(NC(=O)C2CCN(S(=O)(=O)c3ccc4c(c3)NC(=O)C(C)S4)CC2)c1 (stereo not given),-10%,·,?,-3%,2%,0%
Cc1ccc(NN=C2c3ccccc3-c3ccccc32)cc1,?,27%,?,?,15µM*,?
COc1ccccc1OC(=O)c1cc2ccccc2oc1=O,7%,·,7%,-2%,-18%,-2%
O=C(CSc1nc(O)c(C2CCCCC2)c(=O)[nH]1)NCC1CCCO1 (stereo not given),2%,2%,?,-3%,15µM*,10%
O=C(Nc1ccccc1)Nc1csc2ccccc12,17%,·,?,?,12µM*,?
CCOc1ccc(C(=O)Nc2ccc(NC(=O)c3ccccc3)cc2)cc1Br,10%,-6%,4%,-1%,2%,-4%
COc1cccc(NC(=O)c2sc3nc(C)c(C(=O)Nc4ccc(C)cc4C)c(-c4ccccc4Cl)c3c2N)c1,·,4%,·,·,-8%,·
c1ccc(-c2ccc(N3CCCC4(CCNCC4)C3)cc2)cc1,·,-55%,·,·,·,·
O=C(O)c1c(Cl)nc2ccccn12,0%,1%,-9%,-5%,2%,8%
CCN1C(=O)c2ccccc2S(=O)(=O)c2ccc(C(=O)NCc3ccccc3Cl)cc21,·,4%,·,·,4%,·
CCc1ccccc1NC(=O)Nc1cc(C(=O)NCc2ccc(OC)cc2)ccc1N1CCCC1,·,·,·,·,0%,·
Cc1cccc(N2CCN(C3(c4ccccc4)C(=O)c4ccccc4C3=O)CC2C)c1 (stereo not given),·,-21%,·,·,-1%,·
CCN(CC)S(=O)(=O)c1ccc(NC(=O)[C@H](CSCc2ccccc2)N2Cc3ccccc3C2=O)cc1,·,4.5µM*,·,·,5%,·
